Measured values reported in PubChem BioAssay (NCATS).
Results filed as inconclusive are left out. Entries that show only a call come without a potency. Values without a mark were called inactive. Activity calls are given as the source filed them. Unless noted, calls follow the shape of the full dose curve.

Key:
[1] = molecular target: Androgen receptor (Homo sapiens) (UniProt P10275); test: qHTS assay for small molecule antagonists of androgen receptor signaling (AID 588516; active = well fitted curve in the direction sought with a large enough effect in the signal ratio, with a control signal flat, not every such curve was filed as active; the % refers to the signal ratio)
Chain of Androgen receptor (Homo sapiens) (P10275 whole entry, looked up): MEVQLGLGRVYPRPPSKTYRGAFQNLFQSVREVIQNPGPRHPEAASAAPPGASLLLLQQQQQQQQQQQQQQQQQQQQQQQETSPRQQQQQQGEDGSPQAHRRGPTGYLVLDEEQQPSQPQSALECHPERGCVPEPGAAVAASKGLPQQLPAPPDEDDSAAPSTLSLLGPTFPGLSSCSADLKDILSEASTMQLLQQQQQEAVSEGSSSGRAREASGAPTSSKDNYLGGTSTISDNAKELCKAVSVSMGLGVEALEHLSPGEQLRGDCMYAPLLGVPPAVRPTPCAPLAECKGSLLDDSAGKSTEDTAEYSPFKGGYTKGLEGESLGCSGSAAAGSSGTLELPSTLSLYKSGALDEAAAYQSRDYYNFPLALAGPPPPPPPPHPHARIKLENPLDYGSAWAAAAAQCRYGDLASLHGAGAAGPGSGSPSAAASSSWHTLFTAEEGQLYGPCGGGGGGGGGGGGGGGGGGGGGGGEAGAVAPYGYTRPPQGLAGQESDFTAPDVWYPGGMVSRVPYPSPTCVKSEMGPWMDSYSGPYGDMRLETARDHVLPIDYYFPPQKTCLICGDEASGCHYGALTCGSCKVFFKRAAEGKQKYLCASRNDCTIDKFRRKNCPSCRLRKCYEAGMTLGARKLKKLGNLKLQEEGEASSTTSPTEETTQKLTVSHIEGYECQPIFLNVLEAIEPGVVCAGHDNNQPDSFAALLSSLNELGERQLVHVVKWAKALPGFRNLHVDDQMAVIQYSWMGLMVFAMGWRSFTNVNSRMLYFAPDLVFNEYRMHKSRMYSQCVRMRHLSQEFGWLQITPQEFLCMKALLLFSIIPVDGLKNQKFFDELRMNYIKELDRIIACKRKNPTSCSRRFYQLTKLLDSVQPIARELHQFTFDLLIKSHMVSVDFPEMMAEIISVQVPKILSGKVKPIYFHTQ
How it was run: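 AR-UAS-bla-GripTite HEK 293 cells (2000/well, 5 h at 37 C) received compound titrations, then R1881 at 10 nM final; after 16 h at 37 C, CCF4 dye 2 h RT, beta-lactamase fluorescence read; IC50 from Hill fits.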

[2] = molecular target: Bile acid receptor (Homo sapiens) (UniProt Q96RI1); test: qHTS assay for small molecule antagonists of farnesoid X receptor signaling (AID 588526)
Chain of Bile acid receptor (Homo sapiens) (Q96RI1 whole entry, looked up): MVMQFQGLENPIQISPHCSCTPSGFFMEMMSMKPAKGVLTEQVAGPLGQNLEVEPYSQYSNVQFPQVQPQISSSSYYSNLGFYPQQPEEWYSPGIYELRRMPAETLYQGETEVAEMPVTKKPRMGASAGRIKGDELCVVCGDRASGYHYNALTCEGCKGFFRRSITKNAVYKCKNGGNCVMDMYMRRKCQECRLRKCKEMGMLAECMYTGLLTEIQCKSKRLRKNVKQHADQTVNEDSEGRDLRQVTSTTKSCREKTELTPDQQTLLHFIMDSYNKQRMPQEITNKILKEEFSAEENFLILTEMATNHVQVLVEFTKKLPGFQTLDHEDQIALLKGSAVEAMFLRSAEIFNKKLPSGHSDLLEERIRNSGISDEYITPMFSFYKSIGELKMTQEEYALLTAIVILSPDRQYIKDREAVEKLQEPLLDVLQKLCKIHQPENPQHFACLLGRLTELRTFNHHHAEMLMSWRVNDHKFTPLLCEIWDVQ
How it was run: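 Antagonist mode: titrated compounds tested against chenodeoxycholic acid stimulation (normalized to 50 uM CDCA and DMSO) in GeneBLAzer HEK293T cells for 16 h. Beta-lactamase read by CCF4 fluorescence; IC50 from Hill fits.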

[3] = molecular target: Glucocorticoid receptor (Homo sapiens) (UniProt P04150); test: qHTS assay for small molecule agonists of glucocorticoid receptor signaling (AID 588532; active = well fitted curve in the direction sought with a large enough effect in the signal ratio, with a control signal flat; the % refers to the signal ratio); conditions: HeLa MMTV-bla, beta-lactamase ratio, agonist, 18 h; hits give high values; percent of dexamethasone control, DMSO zero
Chain of Glucocorticoid receptor (Homo sapiens) (P04150 whole entry, looked up): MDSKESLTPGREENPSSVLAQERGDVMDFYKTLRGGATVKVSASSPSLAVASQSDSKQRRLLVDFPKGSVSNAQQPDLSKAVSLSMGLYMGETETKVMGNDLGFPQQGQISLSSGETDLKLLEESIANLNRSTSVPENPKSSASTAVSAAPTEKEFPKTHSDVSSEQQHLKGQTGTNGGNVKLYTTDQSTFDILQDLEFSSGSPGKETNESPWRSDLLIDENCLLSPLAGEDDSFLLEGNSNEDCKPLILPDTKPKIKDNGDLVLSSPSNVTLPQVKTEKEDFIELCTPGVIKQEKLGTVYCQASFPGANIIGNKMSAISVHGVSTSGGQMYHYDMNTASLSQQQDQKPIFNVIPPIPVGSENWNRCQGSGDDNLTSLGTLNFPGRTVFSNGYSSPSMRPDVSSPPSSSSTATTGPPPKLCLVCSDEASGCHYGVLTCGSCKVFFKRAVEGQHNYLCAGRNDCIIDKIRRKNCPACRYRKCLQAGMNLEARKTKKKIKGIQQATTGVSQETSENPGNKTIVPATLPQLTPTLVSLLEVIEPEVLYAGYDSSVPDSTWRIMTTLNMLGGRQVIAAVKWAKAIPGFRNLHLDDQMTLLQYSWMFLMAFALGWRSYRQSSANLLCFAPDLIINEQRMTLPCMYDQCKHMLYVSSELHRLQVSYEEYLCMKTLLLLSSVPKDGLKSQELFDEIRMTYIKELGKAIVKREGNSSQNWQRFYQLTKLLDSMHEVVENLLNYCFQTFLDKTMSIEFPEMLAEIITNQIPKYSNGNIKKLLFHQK
How it was run: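 Cells were plated and rested 3-5 h at 37 C, compounds were added in titration and incubated 18 h, then CCF4 substrate was loaded for 2 h at RT before reading blue/green fluorescence. EC50 came from Hill-equation fitting.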

[4] = molecular target: Glucocorticoid receptor (Homo sapiens) (UniProt P04150); test: qHTS assay for small molecule antagonists of glucocorticoid receptor signaling (AID 588533; active = well fitted inhibition curve with a large enough effect in the signal ratio, with a control signal flat, not every such curve was filed as active; the % refers to the signal ratio)
How it was run: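 Antagonist-mode qHTS: compound titrations added to GRE-bla HeLa cells, then dexamethasone 2 nM final; 18 h, 37 C. CCF4 FRET fluorescence normalized to dexamethasone and DMSO; IC50 from Hill fit.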

[5] = molecular target: Peroxisome proliferator-activated receptor delta (Homo sapiens) (UniProt Q03181); test: qHTS assay for small molecule antagonists of peroxisome proliferator-activated receptor delta signaling (AID 588535; active = well fitted inhibition curve with a large enough effect in the signal ratio, with a control signal flat, not every such curve was filed as active; the % refers to the signal ratio)
Chain of Peroxisome proliferator-activated receptor delta (Homo sapiens) (Q03181 whole entry, looked up): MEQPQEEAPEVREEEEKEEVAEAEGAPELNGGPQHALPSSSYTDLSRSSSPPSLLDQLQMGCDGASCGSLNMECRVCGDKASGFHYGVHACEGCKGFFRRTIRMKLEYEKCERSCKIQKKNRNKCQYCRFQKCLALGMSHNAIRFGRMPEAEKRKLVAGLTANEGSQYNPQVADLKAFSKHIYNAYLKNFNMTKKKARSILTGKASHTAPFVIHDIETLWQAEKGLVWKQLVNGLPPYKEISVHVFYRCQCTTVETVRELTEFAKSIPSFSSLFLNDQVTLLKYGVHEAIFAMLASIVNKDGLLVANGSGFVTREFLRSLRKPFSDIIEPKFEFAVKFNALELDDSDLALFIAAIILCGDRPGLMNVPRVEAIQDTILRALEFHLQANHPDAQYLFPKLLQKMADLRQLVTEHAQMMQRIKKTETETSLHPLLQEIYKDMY
How it was run: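 Fluorescence from CCF4-loaded GeneBLAzer PPAR-delta-UAS-bla HEK293T cells (2 hrs RT loading) quantified reporter inhibition after an 18 hr, 37 C compound exposure across a titration.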

[6] = molecular target: Peroxisome proliferator-activated receptor gamma (Homo sapiens) (UniProt P37231); test: qHTS assay for small molecule antagonists of peroxisome proliferator-activated receptor gamma signaling (AID 588537; active = well fitted inhibition curve with a large enough effect in the signal ratio, with a control signal flat, not every such curve was filed as active; the % refers to the signal ratio;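 also: reporter cells co-stimulated with 50 nM rosiglitazone agonist during compound treatment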)
Chain of Peroxisome proliferator-activated receptor gamma (Homo sapiens) (P37231 whole entry, looked up): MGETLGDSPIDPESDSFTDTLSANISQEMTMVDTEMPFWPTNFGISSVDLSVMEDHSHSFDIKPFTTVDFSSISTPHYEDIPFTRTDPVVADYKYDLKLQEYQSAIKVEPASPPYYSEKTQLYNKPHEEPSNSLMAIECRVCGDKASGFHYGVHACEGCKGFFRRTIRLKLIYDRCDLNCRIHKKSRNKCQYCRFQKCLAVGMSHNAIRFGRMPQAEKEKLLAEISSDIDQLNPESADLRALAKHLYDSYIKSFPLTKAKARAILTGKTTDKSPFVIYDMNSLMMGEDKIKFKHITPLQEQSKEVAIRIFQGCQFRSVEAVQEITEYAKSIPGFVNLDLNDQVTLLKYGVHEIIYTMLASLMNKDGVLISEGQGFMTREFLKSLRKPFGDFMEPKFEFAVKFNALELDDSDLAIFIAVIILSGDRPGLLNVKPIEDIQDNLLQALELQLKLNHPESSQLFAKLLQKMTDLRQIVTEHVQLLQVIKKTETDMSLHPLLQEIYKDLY
How it was run: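 Fluorescence at 460 and 530 nm (405 nm excitation) reported beta-lactamase cleavage of CCF4 after 2 h room-temperature loading. HEK293 reporter cells in 1% charcoal/dextran-treated FBS had received compound and rosiglitazone for 16 h.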

[7] = molecular target: Vitamin D3 receptor (Homo sapiens) (UniProt P11473); test: qHTS assay for small molecule antagonists of vitamin D receptor signaling (AID 588541);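 also: receptor activated by calcitriol during compound treatment; series mostly up to about 77 µM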
Chain of Vitamin D3 receptor (Homo sapiens) (P11473 whole entry, looked up): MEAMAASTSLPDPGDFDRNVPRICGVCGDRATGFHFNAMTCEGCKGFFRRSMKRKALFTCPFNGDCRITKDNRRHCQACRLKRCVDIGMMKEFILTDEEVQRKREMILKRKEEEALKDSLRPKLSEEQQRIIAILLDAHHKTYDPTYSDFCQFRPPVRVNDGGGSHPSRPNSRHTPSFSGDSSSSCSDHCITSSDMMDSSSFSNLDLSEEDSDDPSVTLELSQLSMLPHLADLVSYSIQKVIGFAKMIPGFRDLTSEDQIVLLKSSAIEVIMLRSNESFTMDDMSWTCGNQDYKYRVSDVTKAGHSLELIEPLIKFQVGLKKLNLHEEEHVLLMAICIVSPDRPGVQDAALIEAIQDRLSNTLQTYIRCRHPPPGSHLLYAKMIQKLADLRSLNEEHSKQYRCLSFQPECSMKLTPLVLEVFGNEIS
How it was run: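 VDR-UAS-bla HEK293T cells in 2% charcoal-stripped FBS were stimulated with 1-alpha,25-dihydroxyvitamin D3 (3 nM final) plus compound for 16 h at 37 C. The beta-lactamase CCF4 readout was normalized to 50 nM agonist and DMSO, and Hill fits gave IC50.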

[8] = qHTS assay for small molecule agonists of the antioxidant response element (ARE) signaling pathway (AID 651741; active = well fitted activation curve with a large enough effect in the signal ratio; the % refers to the signal ratio; also: potency is read from the fitted curve at half-maximal effect)
How it was run: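 Stably integrated ARE-beta-lactamase reporter HepG2 cells; 16 h compound incubation, 37 C; LiveBLAzer FRET substrate 2 h at room temperature; fluorescence intensity.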

[9] = qHTS assay for small molecule activators of the p53 signaling pathway (AID 651743; active = well fitted activation curve with a large enough effect in the signal ratio, not every such curve was filed as active; the % refers to the signal ratio; also: series mostly up to about 92 µM); conditions: HCT-116 p53RE-bla, beta-lactamase FRET ratio, 16 h; activation: hits give high values
How it was run: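 Following 16 hours of compound exposure at 37 C, HCT-116 cells bearing the p53RE-bla reporter were loaded with LiveBLAzer B/G FRET substrate for 2 hours at room temperature and fluorescence intensity was recorded.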

[10] = molecular target: Androgen receptor (Homo sapiens) (UniProt P10275); test: qHTS assay for small molecule agonists of androgen receptor signaling (AID 588515; active = well fitted curve in the direction sought with a large enough effect in the signal ratio, with a control signal flat; the % refers to the signal ratio); conditions: AR-UAS-bla HEK293, beta-lactamase ratio, agonist 16 h; activation: hits give high values
How it was run: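 Stimulation of an AR-responsive β-lactamase reporter in GripTite HEK293 cells was measured after 16 h compound exposure at 37 °C, via CCF4 fluorescence after 2 h RT. EC50 from Hill fits, normalized to R1881 at 30 nM.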

SMILES | outcome [1] | Potency [2] | activation [3] | Potency [4] | Potency [5] | Potency [6] | Potency [7] | Potency [8] | activation [9] | activation [10]
NCCCCCCCCCCCC(=O)O | inactive | inactive | 8.75% | inactive | inactive | inactive | inactive | inactive | – | –
C[Si](Cl)(Cl)c1ccccc1 | inactive | inactive | 17.8% | inactive | inactive | – | inactive | – | -1.52% | –
CCCCCCCCCCCCCCCCCCN | inactive | inactive | -6.46% | inactive | inactive | – | inactive | – | -1.5% | –
CC1(C)CC(NCCCCCCNC2CC(C)(C)NC(C)(C)C2)CC(C)(C)N1 | inactive | inactive | -7.91% | inactive | – | inactive | – | – | -1.03% | –
CCCCCCCCCCCCCCN | inactive | inactive | – | inactive | inactive | inactive | inactive | inactive | – | –
CCOC(=O)C1=NN(c2ccc(Cl)cc2Cl)C(C)(C(=O)OCC)C1 (stereo not drawn) | inactive | – | – | inactive | – | – | inactive | inactive | -4.17% | –
CCc1cccc(C)c1N(C(=O)CS(=O)(=O)O)[C@@H](C)COC | inactive | inactive | -18.8% | inactive | inactive | inactive | inactive | inactive | 3.16% | –
CC1(C)[C@@H](C=C(Cl)Cl)[C@@H]1C(=O)OCc1cccc(Oc2ccccc2)c1 | inactive | – | – | inactive | inactive | – | inactive | – | -0.529% | –
CCCCCCCCCC(C)=O | inactive | – | -12.1% | inactive | inactive | inactive | inactive | – | -2.23% | -3.13%
CNc1nc(=O)n(C2CCC(O)CC2)c(=O)n1C (stereo not drawn) | inactive | inactive | – | – | inactive | inactive | inactive | – | 1.92% | –
N[C@@H]1[C@@H](O)[C@H](O)[C@@H](CO)O[C@H]1O | inactive | – | – | – | inactive | inactive | – | – | -3.01% | 9.13%
COC(=O)c1ccccc1S(=O)(=O)NC(=O)Nc1nc(OC(F)F)cc(OC(F)F)n1 | inactive | inactive | -5.76% | inactive | inactive | inactive | inactive | inactive | -4.45% | –
O=C(O)c1ccc(C(=O)O)c(C(=O)O)c1 | inactive | – | -1.87% | – | inactive | inactive | – | – | – | –
CCCCCCCOC(=O)c1ccccc1C(=O)OCCCCCCC | inactive | inactive | -3.48% | – | inactive | – | inactive | – | – | –
Cc1ccc(N=Nc2c(O)ccc3ccccc23)c(C)c1 | inactive | inactive | – | – | inactive | inactive | inactive | 7.7 µM (active) | – | -2.14%
O=c1[nH]c(=O)c2[nH]cnc2[nH]1 | inactive | – | 3.26% | inactive | inactive | inactive | – | – | 4.14% | 2.45%
COC(=O)c1cccc(C(=O)OC)c1 | inactive | – | – | – | inactive | inactive | inactive | – | – | –
C=C(C)C(=O)OCCOC(=O)C(=C)C | inactive | – | -0.861% | inactive | inactive | inactive | inactive | – | -1.01% | –
CCSC(=O)N(CC(C)C)CC(C)C | inactive | – | -2.35% | – | inactive | – | inactive | inactive | – | 3.31%
C=Cc1ccccc1Br | inactive | inactive | -5.73% | – | inactive | – | inactive | inactive | -6.55% | –
CCCCC(CC)C(=O)OCCOCCOCCOC(=O)C(CC)CCCC (stereo not drawn) | inactive | – | -10% | inactive | – | inactive | inactive | inactive | 0.679% | –
CCC(=O)OCCc1ccccc1 | – | inactive | – | inactive | inactive | – | – | inactive | -3.48% | –
CCCCCCCCCCCCCO | – | – | 0.908% | inactive | – | inactive | – | 48.6 µM (active) | -3% | –
O=C(OCC1CCC2OC2C1)C1CCC2OC2C1 (stereo not drawn) | – | – | -15% | inactive | inactive | inactive | – | – | 2.61% | –
COC(=O)c1ccccc1C(=O)O | – | – | -3.15% | inactive | inactive | inactive | inactive | – | -3.42% | –
C=CC(=O)OCC[N+](C)(C)C | – | inactive | – | – | inactive | inactive | inactive | inactive | 2.09% | –
